The list is not random: actives were taken first. Their share in the collection is about 3.5%.
FBW7 activator – FBW7 E3 ligase activators, primary screen, biochemical, AlphaScreen, human. F-box/WD repeat-containing protein 7 (Homo sapiens), Q969H0. AlphaScreen FBW7–phospho-cyclin E peptide binding, activator screen. normalized activity (activation), % at 26.1 µM. 650,000 compounds, 0.13% hits. AID 1259310, 2017; in the data active = normalized activity above about 1.9%;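 also: purified mutant Fbw7 with reduced substrate affinity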
MITF primary – MITF inhibitors, primary screen, biochemical, AlphaScreen, human; Microphthalmia-associated transcription factor (Homo sapiens), O75030; AlphaScreen MITF homodimerization, bead proximity signal; inhibition, % at 2.6 µM; 650,000 compounds, 0.91% hits; AID 1259374, 2018; in the data active = inhibition above about 50%;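 also: 0% = vehicle wells with protein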
TEAD-YAP block – TEAD-YAP interaction inhibition, primary screen, TEAD-YAP interaction inhibitor project, luminescence, HEK-TIYL cells; 640,000 compounds, 1.4% hits; inhibition, % at 9.12 µM; TEAD-Gal4/YAP UAS-luciferase luminescence; AID 1259422, 2018; in the data active = inhibition above about 32%;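 also: 0% = median of test compound wells and 100% = reference inhibitor wells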
GPR151 activ – activators of human GPR151, primary screen, cell-based, PathHunter beta-arrestin, luminescence. G-protein coupled receptor 151 (Homo sapiens), Q8TDV0. PathHunter beta-arrestin GPR151 cells. activation, % at 11.2 µM. 650,000 compounds, 1% hits. AID 1508602, 2020; in the data active = activation above about 4.9%;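 also: 0% = median of compound wells and 100% = cells with positive control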
Target sequence (Q8TDV0 whole entry, looked up): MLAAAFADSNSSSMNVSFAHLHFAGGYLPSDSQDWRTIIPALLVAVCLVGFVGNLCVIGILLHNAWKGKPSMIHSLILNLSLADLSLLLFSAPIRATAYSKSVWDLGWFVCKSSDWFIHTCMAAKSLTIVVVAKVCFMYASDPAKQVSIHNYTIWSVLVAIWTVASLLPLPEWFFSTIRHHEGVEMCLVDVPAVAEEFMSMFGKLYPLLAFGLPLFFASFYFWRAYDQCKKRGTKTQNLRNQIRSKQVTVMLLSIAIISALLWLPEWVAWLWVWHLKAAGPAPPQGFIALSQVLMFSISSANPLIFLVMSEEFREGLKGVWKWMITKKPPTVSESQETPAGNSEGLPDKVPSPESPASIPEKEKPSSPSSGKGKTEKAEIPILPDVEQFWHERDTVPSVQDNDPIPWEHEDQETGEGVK
MITF confirm – MITF inhibitors, retest of hits, confirmation, biochemical, AlphaScreen, triplicate; AlphaScreen MITF homodimerization, biotin/His-MITF beads; 4,700 compounds, 16% hits; shares compounds with MITF primary; inhibition, % at 2.6 µM; AID 1259372, 2018;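 active = inhibition above a cutoff derived from the DMSO control wells, cut at about 28% in these data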;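 also: 0% = MITF dimer wells with DMSO only; inhibitors lower the bead chemiluminescence by keeping MITF from dimerizing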
AS interf ctr – AlphaScreen optical interference compounds, counter-screen for MITF inhibitor project, biochemical, triplicate; inhibition, % at 2.6 µM; AID 1259376, 2018; 4,700 compounds, 7.6% hits; shares compounds with MITF primary; LysRS AlphaScreen counterscreen, signal interference;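 active = inhibition above a cutoff derived from the DMSO control wells, cut at about 30% in these data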
* = called active by the depositor; · = no result given.

SMILES	FBW7 activator	MITF primary	TEAD-YAP block	GPR151 activ	MITF confirm	AS interf ctr
O=C(N/N=C/c1ccccn1)C1=NNC(=O)C1CCO (stereo not given)	-1	65*	-6	0	31*	96*
COc1cc(/C=C2\N=C(c3ccc(F)cc3)OC2=O)ccc1OCc1ccccc1Cl	0	73*	-2	1	2	16
COc1ccc(N(C(=O)Cc2cccs2)C(C(=O)NC2CCCC2)c2ccncc2)cc1 (stereo not given)	0	-1	-28	1	·	·
CCn1c(=O)n(CC(=O)N2CCN(c3cccc(Cl)c3)CC2)c(=O)c2ccccc21	0	-6	-2	-2	·	·
Cc1cccc(Nc2c([N+](=O)[O-])cc([N+](=O)[O-])c3nonc23)c1	0	56*	-14	0	-5	6
COc1cccc(OC)c1OCCN(C)C	0	59*	5	-1	22	-7
O=C(Nc1ccc2c(c1)OCO2)C1CC12CCN(C(=O)c1ccc(-n3ccnc3)cc1)CC2 (stereo not given)	0	-9	4	2	·	·
Cc1cc(-c2ccccc2)nc(SCC(=O)Nc2ccccn2)n1	0	17	6	2	·	·
c1ccc(CN2CCC(N3CCN(Cc4ccccn4)CC3)CC2)cc1	1	40	4	-2	·	·
N#C/C(=C\c1ccsc1)C(=O)c1ccccc1	0	-10	6	1	·	·
O=[N+]([O-])c1c(Cl)ccc2nsnc12	0	0	-1	1	·	·
COc1ncc(-c2cnc3ccc(NC4CCOCC4)nn23)c(OC)n1	0	68*	-17	1	12	26
Cc1cccc(C)c1NC(=O)CNCCN1CCOCC1	0	92*	1	-1	-12	-5
CCn1c(C)nc2cc(C(=O)NNC(=O)COc3cccc(Br)c3)ccc21	0	86*	1	3	1	-2
CCOC(=O)c1sc(NC(=O)c2nn3c(c2Cl)NC(c2cccs2)CC3C(F)(F)F)c(C(=O)OCC)c1C (stereo not given)	0	68*	-9	2	-9	-8
Cc1ccccc1CN1CCN(CC2CC=CCC2)CC1 (stereo not given)	0	68*	-9	-2	-3	17
CN1CCN(c2ccc(NC(=O)COc3ccccc3[N+](=O)[O-])cc2)CC1	0	15	6	1	·	·
CC(C)c1ccc(NC(=O)CSc2nc3ccccc3n2S(=O)(=O)c2cccs2)cc1	1	8	-7	0	·	·
CC(NCCN1CCOCC1)C(=O)Nc1ccccc1 (stereo not given)	0	98*	-14	-1	16	17
CCCc1nnc(SCC(=O)Nc2cc(C)on2)n1CC	0	74*	-3	1	4	12
CC(C)C(NC(=O)c1ccoc1)c1nnc2n1CCN(Cc1cc3ccccc3[nH]1)CC2 (stereo not given)	0	69*	0	0	0	-1
CC1(c2cc(C(F)(F)F)n3nc(C(=O)N4CCC(c5ccncc5)CC4)cc3n2)CC1	0	56*	-21	1	-15	-7
COCCNC(=O)CC(=O)N/N=C/c1ccccc1O	-2	17	0	0	·	·
OCCN(CCO)c1ncnc2sc3c(c12)CCCC3	0	68*	-1	0	8	15
CCN(CC)c1nc(Nc2ccccc2)nc(Nc2nc3ccccc3n2C)n1	1	4	-3	-1	·	·
SMILES	FBW7 activator	MITF primary	TEAD-YAP block	GPR151 activ	MITF confirm	AS interf ctr
Cc1nnn(C23CC4CC(CC(CC(=O)Nc5ccc(F)cc5)(C4)C2)C3)n1	1	75*	-8	0	10	9
CC(C)(CNS(=O)(=O)c1ccc(Cl)cc1)OCc1ccccc1	0	28	1	-1	·	·
CN1CCCCCC1=NC(=O)c1ccccc1	0	-10	9	-1	·	·
O=C(c1cccc(F)c1)N1CCN(Cc2cccc3ccccc23)CC1	1	58*	7	-2	-6	-4
CC1=NN(c2nnc(C)c(=O)[nH]2)C(=O)C1	0	103*	7	-1	83*	100*
Nc1ccc(S(=O)(=O)/N=C2/NC(=O)/C(=C/C(=O)c3ccccc3)N2)cc1	0	7	-67	0	·	·
COc1ccccc1CN1CCN(Cc2cccc3ccccc23)CC1	0	85*	7	-2	4	12
COc1cccc(OS(=O)(=O)c2cn(C)c(=O)n(C)c2=O)c1	0	2	-1	-1	·	·
CC1CCCC(N2CCN(Cc3ccccn3)CC2)C1 (stereo not given)	0	72*	-5	-1	5	16
COCCNC(=O)C1CCN(c2nc(C)cc(OC)n2)CC1	1	16	-10	1	·	·
Brc1cccc(CN2CCN(Cc3ccccn3)CC2)c1	0	45	-3	-1	·	·
COc1ccc(OCC(O)CNCCC(C)C)c(C(C)(C)C)c1 (stereo not given)	0	31	0	0	·	·
CC1CCN(Cc2ccc(O)c3ncccc23)CC1	0	83*	41*	1	97*	100*
O=C(CSc1ncn[nH]1)Nc1ccc(S(=O)(=O)N2CCOCC2)cc1	0	8	4	0	·	·
O=C(NCC1CCCO1)c1ccc2c(=O)n(Cc3cccc(Br)c3)c(=S)[nH]c2c1 (stereo not given)	0	58*	-2	1	1	-1
CC(=O)c1cccc(OCCCCOc2cccc(C(C)=O)c2)c1	0	-12	3	-1	·	·
CN1CCN(CCCOc2ccc(C#N)cc2)CC1	0	2	13	0	·	·
O=C1N(C2Cc3ccccc3C2)C[C@@H]2C[C@@H](c3ccc4nonc4c3)N3CCC[C@@]123	0	-4	-5	0	·	·
O=C(CNCCN1CCOCC1)Nc1ccc2c(c1)OCO2	0	87*	3	-1	5	19
Cc1cccc(C(=O)N2CCN(c3oc(-c4ccc(Cl)cc4)nc3C#N)CC2)c1	0	75*	1	0	6	-3
N#Cc1ccc(NC(=O)CN2C(=O)C3CCCN3C(=O)c3ccccc32)cc1 (stereo not given)	0	72*	-8	0	-23	0
Cc1ccc2c(Cl)c(C(=O)NCc3ccncc3)sc2c1	0	70*	5	0	4	4
O=C(c1cccs1)N1CCN(Cc2ccccc2C(F)(F)F)CC1	0	70*	4	1	-5	0
Cc1cccn2c(=O)c3cc(C#N)c(=O)n(Cc4ccccc4Cl)c3nc12	0	8	4	-2	·	·
COc1ccc(OCC(O)CNCCCN(C)C)c(C(C)(C)C)c1 (stereo not given)	0	68*	1	1	6	11
O=C(N/N=C/C=C\c1ccco1)c1ccccn1	0	101*	-56	0	94*	69*

Assay outcomes (PubChem BioAssay)
